Records with an inconclusive call do not appear. Calls of active or inactive are those of the source. Calls come from the whole dose curve; as a rule, active = well fitted inhibition curve with a large enough effect; inconclusive = small, poorly fitted or top-dose-only effect; inactive = flat fitted curve, though single readings scatter.
The compounds below were run on HACAT (assay: qHTS assay to identify novel small-molecules to repurpose for Merkel cell carcinoma treatment (AID 1296009; note: nearly all actives have a fitted effect of over 60% in size)). Details: MCC and control cell lines, CellTiter-Glo viability, 72 h; at 44.8 µM (top of the series) unless noted.
Method in brief: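 qHTS format: cells treated with library compounds in DMSO across 8 (NPC) or 11 (MIPE) concentrations. Readout after 72 hr at 37 degree celsius was CellTiter-Glo luminescence.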

Row | SMILES | outcome
1 | O=C(NCC1CCN(Cc2cccc(Cl)c2)CC1)[C@@H]1CCCN(c2ncnc3c2nc2n3CCCC2)C1 | inactive
2 | CC(C)(Cc1nc(-c2ccc(O)cn2)no1)C(=O)NC1=C(C(=O)O)CCCC1 | inactive
3 | CCCN(CCc1ccsc1)C1CCc2c(O)cccc2C1 (stereo not given) | inactive
4 | COc1cc(F)c(C(C)C)cc1-c1ccc(C(F)(F)F)cc1CN1C(=O)OC(c2cc(C(F)(F)F)cc(C(F)(F)F)c2)C1C (stereo not given) | inactive
5 | COC(=O)/C=C/C=C/C(=O)OC1C=C2COC(=O)C2(O)C2(C)CCCC(C)(C)C12 (stereo not given) | inactive [at 17.4 µM]

— PubChem BioAssay (NCATS)
